From PubChem
HTR5A inv ctr – inverse agonist of human HTR5A in OPRM1-OPRD1 counter-screen | P47898 | HTR5A cell line, luminescence, inverse agonism | inhibition, % at 9.3 µM | hit rate 0.083% among 340,000 | AID 504634; in the data active = inhibition mostly above about 23%, no sharp cut-off; inactive = mostly below about 18%
HTR5A ag ctr – HTR5A agonism, opioid heterodimer counter-screen | P47898 | HTR5A agonist assay, luminescence, cell-based | activation, % at 9.3 µM | hit rate 0.61% among 340,000; in the data active = activation mostly above about 9.5%, no sharp cut-off; inactive = mostly below about 7.6%
MOR-DOR inv ag – inverse agonists of human mu-delta opioid receptor heterodimerization. P35372+P41143. cell-based MOR-DOR heterodimer luminescence, inverse agonism. inhibition, % at 9.3 µM. hit rate 0.21% among 340,000. AID 504357; in the data active = inhibition above about 22%, passing the limit was not always enough
Target sequence (P35372 whole entry, looked up): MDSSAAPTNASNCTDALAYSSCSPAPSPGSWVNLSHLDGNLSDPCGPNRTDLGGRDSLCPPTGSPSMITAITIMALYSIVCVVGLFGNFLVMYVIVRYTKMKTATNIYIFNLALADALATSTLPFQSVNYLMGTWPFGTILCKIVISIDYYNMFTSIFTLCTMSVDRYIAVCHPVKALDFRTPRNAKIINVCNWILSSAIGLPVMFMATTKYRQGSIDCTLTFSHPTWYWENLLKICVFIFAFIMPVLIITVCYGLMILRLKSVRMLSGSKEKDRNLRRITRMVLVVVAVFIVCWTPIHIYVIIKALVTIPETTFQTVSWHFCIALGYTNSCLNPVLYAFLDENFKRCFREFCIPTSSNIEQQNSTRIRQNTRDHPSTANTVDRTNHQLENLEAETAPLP
Target sequence (P41143 whole entry, looked up): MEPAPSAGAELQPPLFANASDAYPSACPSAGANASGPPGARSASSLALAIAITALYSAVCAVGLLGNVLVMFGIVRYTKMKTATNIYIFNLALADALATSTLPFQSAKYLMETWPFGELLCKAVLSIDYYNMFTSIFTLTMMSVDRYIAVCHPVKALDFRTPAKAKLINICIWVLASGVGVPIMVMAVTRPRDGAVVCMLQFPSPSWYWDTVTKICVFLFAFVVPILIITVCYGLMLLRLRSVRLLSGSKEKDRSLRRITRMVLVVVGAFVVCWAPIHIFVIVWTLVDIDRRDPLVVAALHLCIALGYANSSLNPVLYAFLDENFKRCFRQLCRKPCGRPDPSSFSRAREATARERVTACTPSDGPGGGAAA
OPRM1-OPRD1 ag – OPRM1-OPRD1 heterodimerization agonism; AID 504326; hit rate 0.3% among 340,000; activation, % at 9.3 µM; cells, luminescence; P35372+P41143; in the data active = activation above about 18%
Large screens that a line does not name were inactive. An excerpt weighted towards active compounds, which were near 1.1% of everything screened.

C#CCOCCOCCOCCNc1nc(N2CCOCC2)nc(N2CCN(C(=O)CCCCCCCCCCNC(=O)[C@@H](CCSC)n3cc(CCO)nn3)CC2)n1	HTR5A ag ctr 14
c1ccc2c(c1)nc(N1CCCCC1)c1ccccc12	none
CN(C)S(=O)(=O)c1ccc(C(=O)N2CCN=C2SCc2ccccc2)cc1	HTR5A ag ctr 13
COc1cccc(CNC(=O)COC(=O)c2nc(Cl)c(Cl)c(Cl)c2Cl)c1	none
O=C(Nc1ccccc1Cl)c1ccccc1	none
c1ccc2c(CC3=NCCN3)cccc2c1	none
Cc1cc(OCC(=O)Nc2ccncc2)cc(C)c1Br	HTR5A ag ctr 13
N#CCC(=O)Nc1ccc(C(=O)OCC(=O)C23CC4CC(CC(C4)C2)C3)cc1	none
CCC(C(=O)NCCN1CCOCC1)n1c2ccccc2c2nc(=O)cc(C)n21 (configuration not stated)	none
O=C(CN(Cc1ccccc1)C(=O)CCl)c1cccc(Br)c1	HTR5A ag ctr 37.8, OPRM1-OPRD1 ag 33.2
CN(C(=O)c1cccc(NC(=O)Cc2cccc(NC(=O)C3CCN(C(=O)c4ccccc4)CC3)c2)c1)C1CC1	HTR5A ag ctr 9.1
COc1ccc(CCNC(=O)COC(=O)c2cc(Cl)nc(Cl)c2)cc1	none
CN1CCN(S(=O)(=O)c2ccc(NC(=O)c3ccccc3F)cc2)CC1	HTR5A ag ctr 8.6
CC(C)C(OC(=O)C1=Cc2ccccc2OC1)C(=O)NCC1CCCO1 (configuration not stated)	none
C#CCOCCOCCOCCNc1nc(N2CCN(C(=O)CCCCCCCCCCNC(=O)[C@H](CO)n3cc(CCCSC)nn3)CC2)nc(N2CCN(C(=O)CCCCCCCCCCNC(=O)[C@H](CO)n3cc(CCCSC)nn3)CC2)n1	none
COc1ccc(-c2cn(Cc3ccc4c(c3)C(=O)c3ccccc3C4=O)nn2)cc1	none
CN1CCN(C(=O)c2cc(COc3ccccc3)on2)[C@@H](c2ccccc2)C1	HTR5A ag ctr 9.5
Cc1ccc(/C=N\NC(=O)c2cc(OCC(F)(F)F)ccc2OCC(F)(F)F)cc1	HTR5A ag ctr 15, OPRM1-OPRD1 ag 28
CCOc1ccc(-c2nnc(NC(=O)CCCOc3cccc(C)c3)o2)cc1	HTR5A ag ctr 13
CCOC(=O)Cn1cnc([N+](=O)[O-])n1	none
O=C1CC(c2cccc(Cl)c2)Cc2nc(N3CCOCC3)ncc21 (configuration not stated)	HTR5A ag ctr 12.9
CC1CN(C(=O)COC(=O)/C=C/c2ccc(C(F)(F)F)cc2)CC(C)O1 (configuration not stated)	none
COc1ccc(C(C(=O)NC2CCCCC2)N(C(=O)CCl)c2ccc(OC)cc2)cc1 (configuration not stated)	HTR5A ag ctr 50, OPRM1-OPRD1 ag 65
CCC(=O)N(c1nnc(SCC(=O)c2ccc[nH]2)s1)C1CC1	none
COc1ccccc1CNC(=O)CN1C(=O)NC(c2ccccc2)(c2ccccc2)C1=O	none
CN1CCN(c2ccccc2NC(=O)c2ccc(-c3cccc(Cl)c3)o2)CC1	OPRM1-OPRD1 ag 62.5
CCc1c(C)nc2ncnn2c1N1CCCC(C(=O)Nc2ccc(NC(C)=O)cc2)C1 (configuration not stated)	HTR5A ag ctr 12.9
CN(CC(=O)N(CCO)Cc1ccccc1)S(=O)(=O)c1ccc2c(c1)c(=O)n(C)c(=O)n2C	none
CCOc1cccc(NCc2cc3c(C(C)(C)C)nn(-c4ccccc4)c3[nH]c2=O)c1	none
O=C(N/C(=C/c1ccccc1Cl)C(=O)N1CCCC1)c1ccccc1	HTR5A ag ctr 14
O=C(NC(C(=O)c1ccccc1)N1CCOCC1)c1cccs1 (configuration not stated)	HTR5A ag ctr 12
O=C(CCNC(=O)C1CCN(S(=O)(=O)c2ccc(F)cc2)CC1)Nc1nccs1	HTR5A ag ctr 10
Cc1cc(Oc2cccc3c2S(=O)(=O)N(C2CCCC2)CC(COCc2ccccc2)O3)cc(C)c1C (configuration not stated)	none
CC(C)n1nc(C(=O)OCC(=O)c2c[nH]c3ccccc23)c2ccccc2c1=O	HTR5A ag ctr 10.5
CN(C(=O)COC(=O)C12CC3CC(CC(Cl)(C3)C1)C2)c1ccccc1	HTR5A ag ctr 11.2
O=C1/C(=C/c2ccccc2)CCc2ccc(Cl)nc21	none
CC(NCc1ccccc1)C1COc2ccccc2O1 (configuration not stated)	none
Cc1onc(-c2c(Cl)cccc2Cl)c1C(O)c1ccccc1 (configuration not stated)	none
O=C(Nc1ccc(N2CCN(C(=O)c3ccco3)CC2)cc1)c1ccc([N+](=O)[O-])cc1Cl	HTR5A ag ctr 10.1
NCCc1c(-c2ccccc2)n(-c2ccccc2)c2ccccc12	HTR5A ag ctr 14.3
COc1ccc(CNC(=O)c2cccc(NC(=O)CC3SC(N4CCCCC4)=NC3=O)c2)cc1 (configuration not stated)	none
CO[C@@]12[C@@H]3N[C@@H]3CN1C1=C(C(=O)C(N)=C(C)C1=O)[C@@H]2COC(N)=O	none
CC(C)CCNC(=O)C(=O)NCC1OCCCN1S(=O)(=O)c1cccs1 (configuration not stated)	none
CCC(=O)Oc1ccc(C(=O)Nc2ccccc2C(=O)NCC(C)C)cc1	none
